Experimental findings from PubChem BioAssay AID1910 (Broad Institute, 2009) are described below.

In all, about 300,000 compounds went through this assay and about 950 (0.32%) were called active. Shown is part of a subset that was picked to be rich in actives. Values without a mark were called inactive.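 How the source made its calls: active means mean activation of at least 10% of the iron chelator positive control signal, with at least half of replicates also reaching 10%; inconclusive means mean and replicate majority disagree about reaching 10%; inactive means mean and most replicates under 10%.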

This assay is described as follows: HIF pathway transcriptional activators, primary screen, cell-based, U2OS HRE-luciferase, luminescence (AID 1910). The following applies: U2OS HRE-luciferase reporter, stronger effect = higher value, screened at 7.5 µM (by protocol), normalized: DMSO 0%, desferrioxamine 100%. In general terms: Reporter assays use an easily measured gene product as a stand-in for the process of interest.
Turning to `CC(=O)Nc1ccccc1NC(=O)c1cc(C)cc(C)c1`, the activation was -0.124%.
Consider `COc1ccc(-n2c(C)csc2=S)cc1`, for which the activation is 14.5% (active).
For the compound `C1CC1Cc1noc(CN2CCN(CC3CC3)CC2)n1`, the activation is 75.3% (active).
For the compound `COc1ccc(N2CC(C(=O)NCCN3C(=O)S/C(=C\c4cccnc4)C3=O)CC2=O)c(OC)c1` (stereo unspecified), the activation is 0.0693%.
For the compound `CC(=O)Nc1ccc(Nc2c3ccccc3nc3ccccc23)cc1`, the activation is 7.58%.
`COc1ccc(S(=O)(=O)NCC(c2ccc(C)cc2)N2CCN(C)CC2)cc1OC` (stereo unspecified): the activation was -0.0703%.
As to `Cc1cccc(CCNC(=O)Cn2ncc3c([nH]c4ccc(C)cc43)c2=O)c1`, the activation is 67.3% (active).
For the compound `C/C=C/c1ccc(OCC(=O)OCC(=O)Nc2c(C)nn(-c3ccccc3)c2C)c(OC)c1`, the activation is 0.205%.
The same measure for `CS(=O)(=O)c1ccc(Cl)c(NC(=O)COC(=O)c2cccc(S(=O)(=O)N3CCCC3)c2)c1`: 0.78%.
As to `O=C(NCCCN1CCOCC1)c1cc(-c2ccccc2F)no1`, the activation is 10.1% (active).
In the case of `CCOc1ccc(CCNC(=O)COC(=O)C2CCN(c3ccc(C(F)(F)F)cn3)CC2)cc1OCC`, the activation was 0.095%.
With `CC1C(=O)N2CCCc3cc(S(=O)(=O)NCc4ccc(F)cc4)cc1c32` (stereo unspecified), the activation is 2.62%.
Take `O=C(Nc1ccc(N2CCCC2=O)cc1)c1cncc(Br)c1`: the activation is 1.53%.
As for `Cc1nc2ccccc2nc1N/N=C/c1ccc(O)cc1O`, the activation was 15.9% (active).
Turning to `O=C(NCc1ccc2c(c1)OCO2)c1c(O)nc2sccn2c1=O`, the activation was -0.288%.
As to `Cc1ccccc1C(=O)N1CCC(C(=O)Oc2ccc(C#N)cc2)CC1`, the activation was -0.988%.
The same measure for `COc1ccc(NC(=O)C(C)N2c3cccc4cccc(c34)S2(=O)=O)c(OC)c1` (stereo unspecified): 0.272%.
On to `COc1ccc(C(C#N)(CC(=O)O)c2cnccn2)cc1OC` (stereo unspecified), for which the activation was -0.732%.
Regarding `O=C(Nc1cccc(F)c1)c1coc(=O)c(Br)c1`, the activation was 0.54%.
`COc1ccc(Cl)cc1NC(=O)CN(C)C(=O)c1cc(-c2cccs2)nn1-c1ccccc1`: the activation is 1.06%.
Turning to `COc1ccc(N2C(=O)CNC2=S)cc1`, the activation was -0.317%.
The same measure for `CC1CN/C(=C\C(=O)c2ccc(Br)cc2)C(=O)N1` (stereo unspecified): 71.1% (active).
For the compound `CCN(CC)c1ccc(/C=N/NC(=O)c2cnccn2)c(O)c1`, the activation is 95.3% (active).
To `N#CCN(C(=O)COC(=O)C1CC2CCCC(C1)C2=O)c1ccccc1` (stereo unspecified) belongs -0.0724%; to `COc1ccc2c(c1)CCNC2Cc1ccc(OC)c(O)c1` (stereo unspecified), 0.872%; to `Nc1ccc(C(=O)NCc2ccccc2)cc1`, -0.0134%.
Take `CCc1nnc(NS(=O)(=O)c2ccc(NC(=O)c3cccc(OC(F)(F)C(F)F)c3)cc2)s1`: the activation is -0.386%.
Turning to `COc1ccccc1NC(=O)C1CCN(C(=O)c2ccc(C(C)(C)C)cc2)CC1`, the activation was 24.7% (active).
On to `O=C(COc1coc(CN2CCN(c3ccccc3)CC2)cc1=O)N1CCc2ccccc21`, for which the activation was 0.142%.
Take `COc1cc(C2CC(=O)N3CN(Cc4ccccc4)CSC3=C2C#N)ccc1OCc1ccccc1` (stereo unspecified): the activation is 227% (active).
Take `Nn1c(SCC(=O)NC2CCCC2)nnc1-c1ccccc1F`: the activation is -0.0397%.
For the compound `C/C(=N\NC(N)=S)c1cccnc1`, the activation was -0.0419%.
Consider `COc1ccccc1OCCCCCCN1CCN(C)CC1`, for which the activation was 0.237%.
With `Cc1ccc(OCc2cc(C(=O)N(C)CCc3ccccc3)no2)cc1C`, the activation was 4.07%.
Take `COc1ccccc1NC(=O)Nc1nc(CC(=O)Nc2ccccc2F)cs1`: the activation is -0.165%.
Regarding `CCS(=O)(=O)c1ccc(-c2cccc(NC(=O)c3ccc(Br)o3)c2)nn1`, the activation is -0.865%.
With `CC(=O)Nc1ccc(S(=O)(=O)N2CCC(NC(=O)c3ccccc3)CC2)cc1`, the activation was -33.2%.
With `Cc1cc(=O)[nH]c(SCC(=O)Nc2ccc(Br)cc2)n1`, the activation is 0.205%.
Take `CCN1CCN(C(c2cccnc2)c2cc(Cl)c3cccnc3c2O)CC1` (stereo unspecified): the activation was 1.75%.
In the case of `COC(=O)C1CCN(C(=O)NC2CC(=O)N(c3ccc4c(c3)OCCO4)C2)CC1` (stereo unspecified), the activation is 2.77%.
To `Cc1cccc(C(=O)OC(C)CN2CCN(C)CC2)c1` (stereo unspecified) belongs 3.11%.
The same measure for `Cc1ccc2[nH]c3c(=O)n(CC(=O)NCCc4ccc(Cl)cc4)ncc3c2c1`: 0.0828%; for `COc1cc2c(cc1OC)/C(=C/C(=O)c1ccc(NC(C)=O)cc1)NCC2`: -0.377%.
As for `O=C(NCCCN1CCCC1=O)c1cccc(S(=O)(=O)NCc2ccccc2)c1`, the activation was -0.752%.
The same measure for `Cc1cc(NC(=O)CSC2=NS(=O)(=O)c3cc(Cl)ccc3N2)no1`: 1.88%; for `COc1ccccc1CCNC(=O)C(=O)NCCC1CCCCN1S(=O)(=O)c1cccs1` (stereo unspecified): 0.0341%; for `Nc1ccc(C(=O)Nc2ccccc2N)cc1`: 23.2% (active).
The same measure for `CCOc1ccc(N(CC(=O)NCc2ccc(OC)cc2)S(=O)(=O)c2c(C)noc2C)cc1`: 0.179%; for `C/C(=N\NC(=O)c1ccccc1F)c1ccccn1`: 1.74%; for `CN(C)CCNC(=O)c1[nH]nc2c1CCc1ccccc1-2`: 2.68%.
With `Cc1ccc(Cl)cc1NC(=O)c1ccccn1`, the activation is 1.23%.
Take `C=CCOc1ccc(/C=C/C(=O)OCC(=O)NC(C)c2ccc(F)cc2)cc1` (stereo unspecified): the activation is -1.98%.
For the compound `Oc1ccc(/C=N/NC2=NCCCCC2)c(O)c1`, the activation is 1.31%.
To `Cc1ccc(C(=O)O)cc1NC(=O)c1ccc(Cn2nc(C)c(Cl)c2C)o1` belongs -0.0752%; to `O=C(NC1CCCCC1)c1cc(C2CC2)on1`, 1.35%.
On to `COc1ccc(C(CNC(=O)c2cccc(NS(=O)(=O)c3ccc(C)c(F)c3)c2)N2CCCC2)cc1` (stereo unspecified), for which the activation was -0.102%.
`Cc1cc(C)nc(-n2ncc3c2CC(c2ccc(C(C)C)cc2)CC3=O)n1` (stereo unspecified): the activation was 0.0559%.
Take `CC(=O)c1ccc(NC(=O)C2CCCN2S(=O)(=O)c2cccs2)cc1` (stereo unspecified): the activation was -0.0783%.
With `Cc1c(C(=O)Nc2ccccn2)oc2ccc(Br)cc12`, the activation was 2.61%.
For the compound `CCN1/C(=C\c2ccc3ccccc3[n+]2CC)Sc2cc(C)ccc21`, the activation is 16.3% (active).
The same measure for `CCCn1nc(C(=O)NNC(=O)CCOc2ccccc2OCC)c2ccccc2c1=O`: 0.594%.
`Cc1ccc(NC(=O)NC(=O)CSc2nnc(-c3ccc(OC(F)F)cc3)n2N)c(C)c1`: the activation is 2.08%.
Regarding `c1ccc(-c2nc(NCc3ccco3)c3ccccc3n2)cc1`, the activation is 0.461%.
As for `Cc1cccc(NC(=S)N2CCCC(c3nc4ccccc4[nH]3)C2)c1` (stereo unspecified), the activation is 0.822%.
In the case of `CCOc1nc(NCCN2CCOCC2)nc(Nc2ccc(C)cc2)n1`, the activation is 296% (active).
The same measure for `COCCNC(=S)N(CCc1c(C)[nH]c2ccc(C)cc12)Cc1cccnc1`: 0.573%.
For `NS(=O)(=O)c1cc(C(=O)OCC(=O)NNC(=O)c2ccccc2)ccc1Cl`, the activation is 0.0895%.
The same measure for `Cc1nn(C)cc1C(=O)c1ccccc1`: 0.273%.
The same measure for `Cc1ccc(NC(=O)COc2coc(CN3CCc4ccccc4C3)cc2=O)cc1Cl`: -0.873%.
In the case of `COc1ccc(CCNC(=O)CSc2nnc3ccc(-c4ccncc4)nn23)cc1`, the activation is -0.329%.
Turning to `Cc1cccc(C(=O)OC(C)CN2CCCC2)c1` (stereo unspecified), the activation is 15% (active).
For `Nc1nc(NCCCN2CCOCC2)nc(Nc2ccccc2)c1[N+](=O)[O-]`, the activation is -0.302%.
Turning to `O=C(NC1CC1)C(Cc1ccccc1)NS(=O)(=O)c1ccccc1F` (stereo unspecified), the activation is -30.3%.
In the case of `CC(=O)NCCC(=O)Nc1cc(S(=O)(=O)N2CCOCC2)ccc1N1CCOCC1`, the activation was 158% (active).
On to `Cc1cc(N2CCN(c3ccccc3)CC2)nc(N2CCOCC2)n1`, for which the activation was -0.818%.
Regarding `CCN(CC)c1ccc(/C=N/NC(=O)CNC(=O)c2cccnc2)cc1`, the activation is -0.424%.
Consider `Cc1ccc2nnn(Cc3cccc(C(C)(C)C)c3O)c2c1`, for which the activation was -0.574%.
Regarding `Cc1ccc2nc(SCC(=O)N3CCN(c4ccccc4)CC3)nc(=O)n2c1`, the activation was -0.536%.
Regarding `O=C(NCCCN1CCOCC1)c1cc(-c2cccc(O)c2)on1`, the activation was -0.131%.
`COc1ccc(/C=C(\C#N)C(=O)OCC(=O)N(C)C2CCS(=O)(=O)C2)cc1` (stereo unspecified): the activation is -41.3%.
To `COc1ccccc1-c1cc(C(=O)NCCCn2ccnc2)no1` belongs 0.0935%.
Take `COc1ccc(-c2cc(C(F)(F)F)nc(S(C)(=O)=O)n2)cc1OC`: the activation was 18.9% (active).
The same measure for `O=C(CSc1nnc2c(n1)[nH]c1ccccc12)NC1CCCCC1`: 0.503%; for `O=S(=O)(NCCCc1ccccc1)c1ccc(Br)cc1`: -0.382%.
Regarding `COc1cc([N+](=O)[O-])cc([N+](=O)[O-])c1NC(=O)N1CCOCC1`, the activation is -0.133%.
As for `CN1CCN(c2ccc(S(=O)(=O)N3CCOCC3)cc2NC(=O)CCc2ccccc2)CC1`, the activation is 0.124%.
The same measure for `CNC(=O)C(=O)N/N=C/c1ccccn1`: -0.138%.
For `COc1cccc(-c2ccc(C#N)c(SCC(=O)NCCc3ccc(Cl)cc3)n2)c1`, the activation was -0.149%.
On to `Cc1ccc(C(=O)Nc2nnc(C3=COCCO3)o2)cc1C`, for which the activation is 0.0306%.
As to `CCOc1cccc(/C=N/NC(=S)NCCN2CCOCC2)c1O`, the activation was 0.43%.
For `Nc1nonc1-n1nnc(C(=O)N/N=C/c2cc(Br)ccc2O)c1CSC1=NCCS1`, the activation is 20.7% (active).
On to `COc1ccc(NC(=O)CN(C)C(=O)c2n[nH]c3ccccc23)cc1`, for which the activation is 2.08%.
Turning to `CN(Cc1cccnc1)C(=O)c1cc(COc2ccc3ncccc3c2)on1`, the activation is 39.7% (active).
To `Cc1cccc(OCCC(=O)Nc2cc(S(=O)(=O)N3CCCCC3)ccc2N2CCOCC2)c1` belongs -0.617%; to `Cc1cccc(C(=O)OC(C)C(=O)NC2CCCc3ccccc32)c1O` (stereo unspecified), -0.427%.
For the compound `N#Cc1cccc(Nc2c3c(nc4ccccc24)CCCC3)c1`, the activation is -0.204%.
